Hits are enriched below; roughly 2.8% of the tested compounds scored in any of these assays.
WRN inhibitor – inhibitors of human WRN helicase | AID 651768 | Potency, µM (top dose mostly 114 µM), for the others: top-dose activity change, negative = inhibition, hits mostly inhibitors | Q14191 | WRN helicase unwinding, fluorescent forked duplex, kinetic | hit rate 0.46% among 360,000; also: potency is read from the fitted curve at half-maximal effect; % is scaled to controls: 0 for no effect and ±100 for the full control effect; nearly all actives have a fitted effect of over 55% in size
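Kinetic fluorescence helicase assay: unwinding of a quenched forked DNA duplex (100 nM final) with 2 mM ATP final raises red fluorescence (525/598 nm). Compounds sat 15 min at room temperature with 20 nM WRN beforehand.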
Pol kappa inh-1 – inhibitors of human DNA polymerase kappa | purified Pol kappa, fluorescent DNA synthesis assay, 10 min | hit rate 0.53% among 400,000 | AID 588579 | Potency, µM (series often up to 107 µM), for inactives: at the highest dose activity, negative = inhibition, most hits filed as inhibitors; also: potency is read from the fitted curve at half-maximal effect; % is scaled to controls: 0 for no effect and ±100 for the full control effect
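50 nM final substrate added after 15 min RT preincubation of 10 nM Pol kappa with compound; fluorescence read at 0 and 10 min.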
Pol eta inh-1 – blocks human DNA polymerase eta activity; recombinant Pol eta, fluorescent DNA replication assay; Potency, µM (highest dose often 114 µM), without a hit: top-dose activity change, negative = inhibition, usual class: inhibitors; hit rate 1.2% among 390,000; AID 588591; also: potency is read from the fitted curve at half-maximal effect; % is scaled to controls: 0 for no effect and ±100 for the full control effect
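Fluorescent replication assay: 50 nM final substrate added after a 15 min room-temperature compound preincubation with 10 nM enzyme. Signal taken at 0 min and again at 10 min.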
POLI inh – DNA polymerase iota (human) inhibition; Q9UNA4; Pol iota fluorescent replication assay, 10 min; Potency, µM (titrated, usually from 115 µM), inactives show at the highest dose activity, negative = inhibition, usual class: inhibitors; hit rate 1% among 390,000; AID 588590; also: potency is read from the fitted curve at half-maximal effect
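Pol iota at 10 nM preincubated 15 min with compounds at room temperature; reaction started with fluorescent substrate, 50 nM final. Fluorescence read kinetically at 0 and 10 min; buffer-only wells as negative control.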
PI5P4K alpha inh – inhibitors of human PI5P4K alpha. max response, %. hit rate 1.2% among 330,000. PI5P4Kalpha enzyme, ADP-Glo luminescence, 60 min; active compounds read low. P48426; active = max response of -50% or lower; inconclusive = between -30% and -50%; inactive = -30% or higher; also: value at the top dose of about 77 µM; % is scaled to controls: 0 for no effect and ±100 for the full control effect
Target sequence (P48426 whole entry, looked up): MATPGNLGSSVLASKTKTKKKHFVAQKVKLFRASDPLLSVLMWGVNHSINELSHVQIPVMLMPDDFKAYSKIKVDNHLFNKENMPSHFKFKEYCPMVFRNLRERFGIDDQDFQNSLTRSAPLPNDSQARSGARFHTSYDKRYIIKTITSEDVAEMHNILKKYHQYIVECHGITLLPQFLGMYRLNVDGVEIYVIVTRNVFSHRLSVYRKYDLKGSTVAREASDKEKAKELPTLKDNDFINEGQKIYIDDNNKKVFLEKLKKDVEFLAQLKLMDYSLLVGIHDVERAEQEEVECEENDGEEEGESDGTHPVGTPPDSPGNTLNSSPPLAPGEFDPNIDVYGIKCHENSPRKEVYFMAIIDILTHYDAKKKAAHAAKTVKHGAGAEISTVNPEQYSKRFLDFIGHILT
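Single end-point luminescence (ADP-Glo) quantified ADP from PI5P4Kalpha turnover; ATP 5 microM final, 1 h at RT, 0.1% CHAPS and 0.28 mM EGTA in HEPES pH 7.4.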
POLB inh – blocks human DNA polymerase beta activity; hit rate 1.3% among 340,000; Potency, µM (doses to about 114 µM), without a hit: at the highest dose activity change, negative = inhibition, most hits filed as inhibitors; P06746; AID 485314; Pol beta primer extension/strand displacement, fluorescence kinetic; also: potency is read from the fitted curve at half-maximal effect; % is scaled to controls: 0 for no effect and ±100 for the full control effect
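Pol beta (10 nM) and compounds were preincubated 15 min at room temperature, then 50 nM substrate (final) started primer extension/strand displacement. Reads were taken at 0 and 10 min; concentration-response data were fitted to a four-parameter Hill equation.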
TbPGK inh – TbPGK inhibition, hit validation | shares compounds with Pol kappa inh-1 | Potency, µM (top dose mostly 57.5 µM), without a hit: top-dose activity change, negative = inhibition, most hits filed as inhibitors | TbPGK coupled GAPDH assay, Kinase-Glo luminescence | hit rate 79% among 500; also: potency is read from the fitted curve at half-maximal effect; % is scaled to controls: 0 for no effect and ±100 for the full control effect; nearly all actives have a fitted effect of over 65% in size
POLI cherry-pick – Confirm cherry-picked inhibitors of human polymerase iota. shares compounds with Pol kappa inh-1. Pol iota primer extension, TAMRA/BHQ fluorescence. Potency, µM, usual class: inhibitors. hit rate 77% among 1,500; also: potency is read from the fitted curve at half-maximal effect
Pol kappa inh-2 – confirmation of human DNA polymerase kappa inhibitors; Potency, µM, actives largely listed as inhibitors; shares compounds with Pol eta inh-1; purified Pol-kappa, fluorescent strand-displacement substrate; hit rate 76% among 920; also: potency is read from the fitted curve at half-maximal effect
Pol eta inh-2 – Pol eta (human) inhibition, cherry-pick confirmation; Pol eta primer extension, TAMRA/BHQ fluorescence, 10 min; AID 720502; hit rate 64% among 2,600; Potency, µM, hits mostly inhibitors; shares compounds with Pol eta inh-1; also: potency is read from the fitted curve at half-maximal effect
An asterisk follows results filed as active; i = inactive; ? = inconclusive; . = no result given; [ ] = another dose, or the depositor's remark. Unless noted, calls follow the shape of the dose curve; as a rule, active = well fitted curve in the direction sought with a large enough effect; inconclusive = small, poorly fitted or top-dose-only effect, or another doubt; inactive = no such curve, though single readings can be large; an effect the other way counts as inactive or inconclusive.

SMILES	WRN inhibitor	Pol kappa inh-1	Pol eta inh-1	POLI inh	PI5P4K alpha inh	POLB inh	POLI cherry-pick	Pol eta inh-2	others
COc1cc(/C=N/NC(N)=O)ccc1OCC(=O)Nc1ccc(C)c(C)c1	?	89µM*	28µM*	32µM*	6	?	42*	76*
COc1ccc(CCC(=O)O)c(O)c1	-13%	71µM*	32µM*	?	-2	40µM*	75*	67*
Cc1ccc(N2C(=O)c3ccccc3C2C(=O)c2ccc(O)cc2O)cc1 (stereo not drawn)	?	11µM*	79µM*	11µM*	-66*	35µM*	19*	30*
Cc1ccc(NC(=O)CN2C(=O)S/C(=C\c3cc(Cl)c(OCC(=O)O)c(Cl)c3)C2=O)cc1	-11%[11.6 µM]	-14%	25µM*	?	?	40µM*	42*	48*	TbPGK inh=5.8µM*
COc1cccc(CNC(=O)NCc2noc3ccc(C)cc23)c1	.	-8%	-9%	8%	.	4%	.	.
Cc1ccc(/C=C/C(=O)NCc2ccccn2)o1	50µM*	45µM*	3.2µM*	16µM*	-64*	18µM*	19*	27*	Pol kappa inh-2=15*
Cc1cc(C(F)F)nn1CC(=O)NC1C(=O)N2C(C(=O)O)=C(CSc3nnnn3C)CSC12 (stereo not drawn)	-9%	-45%	28µM*	?	3	13µM*	.	?	TbPGK inh=-24%
O=S(=O)(O)c1cc(Cl)cc(N=Nc2ccc(O)cc2O)c1O	50µM*	-170%	13µM*	i	-98*	.	12*	43*	Pol kappa inh-2=6.7*
O=C(NCc1cccc(C(F)(F)F)c1)C1C(=O)Nc2ccccc2C(=O)N1Cc1ccccc1 (stereo not drawn)	-4%	.	.	.	9	.	.	.
O=C1C=C(Nc2ccccc2C(=O)O)c2ccccc2C1=O	-36%[57.1 µM]	-18%	28µM*	18µM*	?	?	67*	38*
COC(=O)C1=C(C)N(CC2CC2)C(=O)N[C@H]1c1ccccc1	?	-16%	5%	?	-4	.	.	.
Cc1ccc(-n2c(SCC(N)=O)nnc2-c2cccnc2)c(C)c1	2%	5%	-11%	-5%	-6	31%	.	.
CC(=O)c1cc2c(=O)c3cc(C)ccc3oc2nc1C	0%	-2%	-11%	-8%	-3	-1%	.	.
Oc1ccc(C=Nc2ccc(N3CCOCC3)cc2)c(O)c1	-23%[57.1 µM]	-41%	14µM*	?	-60*	4%	?	?
Cn1c(SCC(=O)Nc2ccc3nc(SCC(=O)NC4CC4)sc3c2)nnc1-c1ccccc1	-4%	-6%	-7%	?	-16	-1%	.	.
